According to PubChem BioAssay (NCI):
Compounds without any hit were thinned out: in the full panel of roughly 79,000, 15% have a hit. Calls of active or inactive are those of the source. Cut-off read from the data, not from the text of the source: active = growth inhibition above about 70%; inactive = the rest. Where a SMILES comes first, the peptide text is derived from it. Bridges are numbered along the chain shown (N, C = ends). [ ]: non-standard residue; d: D form. NMeV = CN[CH](C(=O)O)C(C)C; Sar = CNCC(=O)O

How the values were obtained:
[1] = NCI Yeast Anticancer Drug Screen. Data for the rad50 strain (AID 155);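 note: 0% = growth of vehicle-only cultures of the same strain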; details: S. cerevisiae rad50 strain growth inhibition, hits give high values
In short: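 Growth of the mutant yeast was measured after compound exposure and referenced to vehicle-treated cultures.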

[2] = NCI Yeast Anticancer Drug Screen. Data for the mec2-1 strain (AID 157); details: S. cerevisiae mec2-1 strain, hits give high values
In short: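 mec2-1 yeast strain, carrying an alteration in DNA damage repair or cell cycle control, was exposed to compounds; growth inhibition was measured relative to vehicle-treated controls.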

[3] = NCI Yeast Anticancer Drug Screen. Data for the sgs1 mgt1 strain (AID 161);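 note: 0% = growth of cultures given vehicle only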; details: S. cerevisiae sgs1 mgt1 strain, hits give high values
In short: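 Yeast cells carrying a defined DNA-repair defect were exposed to test compounds. Growth inhibition was measured relative to vehicle-treated controls.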

[4] = NCI Yeast Anticancer Drug Screen. Data for the cln2 rad14 strain (AID 165);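 note: 0% = growth equal to vehicle treated cultures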; details: S. cerevisiae cln2 rad14 strain, hits give high values
In short: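 Yeast carrying cln2 and rad14 alterations (cell cycle control and DNA damage repair) were exposed to compounds. Growth inhibition was measured against vehicle-treated controls.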

[5] = NCI Yeast Anticancer Drug Screen. Data for the bub3 strain (AID 167); details: S. cerevisiae bub3 mutant strain, hits give high values
In short: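 Whole-cell yeast assay. The mutant strain was incubated with compounds, and growth inhibition was determined by comparison with vehicle-treated cells.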

[6] = NCI Yeast Anticancer Drug Screen. Data for the mlh1 rad18 strain (AID 175); details: S. cerevisiae mlh1 rad18 strain growth inhibition, hits give high values
In short: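 Growth inhibition of the yeast strain was measured after compound exposure and expressed relative to vehicle-treated controls. The strain carries defined defects in DNA damage repair.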

[7] = at 5.0 µM (retest, dose inferred, filed as 0.5)
[8] = at 50.0 µM (retest, dose inferred, filed as 5.0)

Measured: growth inhibition

CCOc1ccc(Nc2nc(C)c(C(=O)/C=C/c3ccc(Cl)cc3Cl)s2)cc1
inactive: [1]; [7] 25% | [1]; [8] 25% | [2]; [7] -6% | [2]; [8] -6% | [2]; at 50.0 µM 31.9% | [3]; [7] 8% | [3]; [8] 8% | [3]; at 50.0 µM 33% | [4]; [7] 6% | [4]; [8] 6% | [4]; at 50.0 µM 48.4% | [5]; [7] 6% | [5]; [8] 6% | [5]; at 50.0 µM 55.5% | [6]; [7] 20% | [6]; [8] 20% | [6]; at 50.0 µM 17.6%
active: [1]; at 50.0 µM 71.1%

C/C(=N/NC(=S)Nc1cccc(Cl)c1)c1ccccn1
active: [1]; [7] 78% | [1]; [8] 97% | [1]; at 50.0 µM 79% | [2]; [7] 91% | [2]; [8] 97% | [2]; at 50.0 µM 86.7% | [3]; [7] 85% | [3]; [8] 97% | [3]; at 50.0 µM 87% | [4]; [7] 81% | [4]; [8] 96% | [4]; at 50.0 µM 88.2% | [5]; [7] 82% | [5]; [8] 96% | [5]; at 50.0 µM 90% | [6]; [7] 91% | [6]; [8] 97% | [6]; at 50.0 µM 90.1%

CC(C)C1NC(=O)C(N)C(C)OC(=O)C(C(C)C)N(C)C(=O)CN(C)C(=O)C2CCCN2C1=O (configuration not stated) (tested in a mixture with another compound) (H-TVP[Sar][NMeV]; ester 1-C; configuration not given here)
active: [1]; [8] 94% | [1]; at 50.0 µM 89.1% | [2]; [8] 97% | [2]; at 50.0 µM 92.2% | [3]; [8] 91% | [3]; at 50.0 µM 90.3% | [4]; [8] 95% | [4]; at 50.0 µM 87.5% | [5]; [8] 96% | [5]; at 50.0 µM 90.8% | [6]; [8] 95% | [6]; at 50.0 µM 90.2%
inactive: [1]; [7] 21% | [2]; [7] 10% | [3]; [7] 18% | [4]; [7] 39% | [5]; [7] 16% | [6]; [7] 11%

CC(=O)c1ccc([N+](=O)[O-])o1
inactive: [1]; [7] 19% | [2]; [7] 22% | [3]; [7] 11% | [3]; [8] 61% | [4]; [7] 0% | [5]; [7] 21% | [6]; [7] 38%
active: [1]; [8] 98% | [1]; at 50.0 µM 96.5% | [2]; [8] 99% | [2]; at 50.0 µM 92.2% | [3]; at 50.0 µM 91.3% | [4]; [8] 97% | [4]; at 50.0 µM 86.9% | [5]; [8] 99% | [5]; at 50.0 µM 92.5% | [6]; [8] 99% | [6]; at 50.0 µM 98.4%

O=C(CC1C(=O)c2ccccc2C1=C1C(=O)c2ccccc2C1=O)c1ccccc1 (configuration not stated)
active: [1]; [8] 71% | [1]; at 50.0 µM 81.8% | [2]; [8] 92% | [2]; at 50.0 µM 89.8% | [3]; [8] 84% | [3]; at 50.0 µM 89.3% | [5]; [8] 94% | [5]; at 50.0 µM 79.2% | [6]; [8] 95% | [6]; at 50.0 µM 74%
inactive: [1]; [7] -8% | [2]; [7] 22% | [3]; [7] 9% | [4]; [7] 19% | [4]; [8] 69% | [4]; at 50.0 µM 68% | [5]; [7] 11% | [6]; [7] -3%

Oc1cccc(/C=C/c2ccncc2)c1
active: [1]; at 50.0 µM 75.1%
inactive: [1]; [7] 0% | [1]; [8] 28% | [2]; [7] -4% | [2]; [8] 13% | [2]; at 50.0 µM 37.6% | [3]; [7] -3% | [3]; [8] 25% | [3]; at 50.0 µM 65.5% | [4]; [7] -6% | [4]; [8] 15% | [4]; at 50.0 µM 25.9% | [5]; [7] -6% | [5]; [8] 22% | [5]; at 50.0 µM 63.8% | [6]; [7] -1% | [6]; [8] 12% | [6]; at 50.0 µM 65.5%

CC(C)CC(CC(C)C)NCC(C)OC(=O)C(c1ccccc1)c1ccccc1 (configuration not stated)
active: [1]; [8] 94% | [2]; [8] 78% | [3]; [8] 97% | [3]; at 50.0 µM 84.8% | [4]; [8] 73% | [5]; [8] 93% | [6]; [8] 96% | [6]; at 50.0 µM 95.2%
inactive: [1]; [7] -1% | [1]; at 50.0 µM 29.2% | [2]; [7] -8% | [2]; at 50.0 µM 50.3% | [3]; [7] -3% | [4]; [7] -3% | [4]; at 50.0 µM 20.9% | [5]; [7] -9% | [5]; at 50.0 µM 68.2% | [6]; [7] 18%

OC(CC(CC(O)(C(F)(F)F)C(F)(F)F)=NN=C(CC(O)(C(F)(F)F)C(F)(F)F)CC(O)(C(F)(F)F)C(F)(F)F)(C(F)(F)F)C(F)(F)F
inactive: [1]; [7] 41% | [2]; [7] 31% | [3]; [7] 32% | [4]; [7] 35% | [5]; [7] 37% | [6]; [7] 46% | [6]; at 50.0 µM 67.6%
active: [1]; [8] 73% | [1]; at 50.0 µM 83.7% | [2]; [8] 92% | [2]; at 50.0 µM 84.3% | [3]; [8] 88% | [3]; at 50.0 µM 78.5% | [4]; [8] 72% | [4]; at 50.0 µM 72% | [5]; [8] 81% | [5]; at 50.0 µM 82.7% | [6]; [8] 93%

Cc1ccc2sc3ccc(N)cc3c(=O)c2c1
inactive: [1]; [7] 27% | [1]; at 50.0 µM 62.6% | [2]; [7] 24% | [2]; at 50.0 µM 31.6% | [3]; [7] 26% | [3]; at 50.0 µM 60.6% | [4]; [7] 26% | [4]; [8] 58% | [4]; at 50.0 µM 43.7% | [5]; [7] 25% | [5]; at 50.0 µM 66.2% | [6]; [7] 27%
active: [1]; [8] 84% | [2]; [8] 74% | [3]; [8] 89% | [5]; [8] 95% | [6]; [8] 92% | [6]; at 50.0 µM 81.8%
